# D1 antagonist: antagonists of human D1 dopamine receptor; P21728; HEK293 TREx D1 cells, calcium flux, dopamine EC80; active compounds read low; activity change, negative = inhibition, % at 10 µM; 360,000 tested, 3.2% active; AID 504652; in the data active means activity change below about -30%; further: on the % scale 0 is the no-effect control and ±100 the full control effect
#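 Using tetracycline-induced force-coupled D1 Hek293 cells and a calcium dye, signals were followed for 180 s after compound, then for 180 s after EC80 dopamine, to detect inhibitors.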
# TRHR PAM: allosterically enhances the human TRH receptor; 360,000 tested, 0.66% active; P34981; TRHR cells, fluo-8 calcium fluorescence, EC20 TRH enhancement; enhancement, % at 2 µM; in the data active means enhancement above about 30%; further: 0% is about no effect
# Target sequence (P34981 whole entry, looked up): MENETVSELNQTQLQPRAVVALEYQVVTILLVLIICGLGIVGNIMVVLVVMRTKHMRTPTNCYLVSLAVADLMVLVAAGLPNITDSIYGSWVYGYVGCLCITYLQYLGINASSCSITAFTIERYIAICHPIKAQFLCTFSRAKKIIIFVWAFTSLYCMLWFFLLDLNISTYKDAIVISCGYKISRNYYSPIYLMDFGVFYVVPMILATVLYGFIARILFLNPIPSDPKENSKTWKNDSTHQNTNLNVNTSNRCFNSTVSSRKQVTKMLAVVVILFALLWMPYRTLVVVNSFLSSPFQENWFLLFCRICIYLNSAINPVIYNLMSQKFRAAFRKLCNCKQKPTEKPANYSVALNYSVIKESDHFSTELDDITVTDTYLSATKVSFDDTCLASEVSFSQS
#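 TRHR-expressing cells loaded with fluo-8 calcium dye were read kinetically (ex 480/em 530) during compound addition, then stimulated with an EC20 of TRH (10 nM final). Enhancement of the Gq-mediated intracellular calcium response was scored.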
# TRHR ag: activates the human TRH receptor | P34981 | TRHR cells, calcium flux fluo-8, FDSS agonist mode | activation, % at 2 µM | 360,000 tested, 0.18% active; further: 0% is about no effect
#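 TRHR-expressing cells loaded with fluo-8 calcium dye; 23 nL library compound pin-transferred, kinetic FDSS fluorescence (Ex 480/Em 530) recorded about 180 s for agonist-induced calcium release, before a 10 nM TRH EC20 addition for potentiator mode.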
# D1 PAM: human D1 dopamine receptor positive modulation; AID 504651; HEK293 TREx D1 cells, calcium flux, dopamine EC20 potentiation; 360,000 tested, 0.036% active; potentiation, % at 10 µM; in the data active means potentiation above about 30%; further: 0% is about no effect
# D1 agonist: agonists of human D1 dopamine receptor; HEK293 T-REx D1 cells, calcium flux, agonist mode; activation, % at 2 µM; AID 504660; 360,000 tested, 1% active; further: 0% is about no effect
#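 Agonism was scored from calcium flux recorded over 180 s (1 read/s) after pintool compound addition, following a 10-cycle baseline. Cells were inducible force-coupled HEK293 TREx D1, plated overnight at 30 C and loaded with no-wash calcium dye.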
# * marks the source's active call; other numbers are inactive results. A selection: hits, their analogues and other compounds. The true share with any hit is near 4.6%. Unless noted, no stated cut-off is given here; in the data, active means activation above about 30%; inactive means the rest.
SMILES,D1 antagonist,TRHR PAM,TRHR ag,D1 PAM,D1 agonist
COc1ccc(Nc2nc(N)nc(CN(C)C3CCCCC3)n2)cc1,-34*,-2,0,-5,1
C=CCc1ccccc1OCCNCc1ccccc1,-50*,5,0,-17,12
Cc1ccccc1Nc1nc(NCc2ccco2)c2ccccc2n1,-36*,25,0,-16,9
CC1=CN2C(=N)/C(=C\c3cn(CCCOc4ccccc4)c4ccccc34)C(=O)N=C2S1,-21,-6,6,-5,31*
CCSc1nsc(NC(=O)Nc2cccc(F)c2)n1,-44*,-3,7,-7,42*
CC1CCN(S(=O)(=O)c2nnc(NC(=O)c3cccc(Br)c3)s2)CC1,10,-1,0,0,1
COc1ccc(CCNC(=O)C(=O)NCC2OCCN2S(=O)(=O)c2ccc(OC)cc2)cc1 (configuration not stated),-35*,1,-1,-7,12
O=[N+]([O-])c1cc(-c2ccc(/C=N/n3cnnc3)o2)ccc1Cl,-6,-4,0,-4,1
Cc1ccc(Cn2c(C(=O)O)c(CNCc3ccc(OC(C)C)cc3)c3ccc(C)cc32)cc1,3,5,0,1,4
Cc1ccccc1C(=O)Nc1cc(NC(=O)c2ccccc2C)cc(C(=O)O)c1,-38*,2,0,-4,7
CCc1ccc(NCc2cc3cc4c(cc3n(CC(=O)Nc3ccccc3Cl)c2=O)OCO4)cc1,-18,-7,29,-2,66*
Cc1nc(SCC(=O)OC(C)(C)C)c2c3c(sc2n1)CCCC3,13,0,-1,2,0
c1ccc(COc2ccccc2CNC23CC4CC(CC(C4)C2)C3)cc1,5,-2,7,-4,49*
COc1ccc(CNC[C@@H](CCCCN(C)Cc2ccc(OC)cc2)N2C[C@H](c3ccccc3)N(CCc3ccc(Cl)c(Cl)c3)C(=O)C2=O)cc1,126,7,0,0,39*
Cc1ccc(S(=O)(=O)N/N=C/c2ccc(OC3CSC3)cc2)cc1,-21,4,8,-9,61*
CC(C)NC(=O)CC(c1ccccc1)c1cc(Br)ccc1O (configuration not stated),5,8,-1,2,44*
CCc1noc(C)c1C(=O)N1CCN(S(=O)(=O)c2ccc(Br)cc2)CC1,-72*,0,-1,-7,-3
CC(Oc1cccc(Cl)c1)C(=O)Nc1ccccc1N1CCCC1 (configuration not stated),19,-5,0,1,4
COc1ccc(/C=N/NC(=O)c2cccc(Br)c2)cc1CN1CCOCC1,1,6,0,-8,0
COc1ccc(CN2CCc3nc(SCC(=O)Nc4cc(C)cc(C)c4)[nH]c(=O)c3C2)cc1,3,2,0,0,3
Cc1ccc(CSc2nc(=O)c3c(C)cc(C)nc3n2C2CC2)cc1,1,-1,-1,1,1
CC(=O)Nc1ccc(NC(=O)c2ccc([N+](=O)[O-])cc2Cl)cc1,15,-3,1,5,4
COc1ccccc1-c1noc(CCCC(=O)Nc2cc(C)ccc2C)n1,-1,-2,-1,0,2
CN1CCN(CCCN2c3ccccc3Sc3ccc(S(=O)(=O)N(C)C)cc32)CC1,-94*,-1,5,-1,52*
Cc1cc(OCC(=O)Nc2ccncc2)ccc1Cl,-38*,-14,0,-3,20
SMILES,D1 antagonist,TRHR PAM,TRHR ag,D1 PAM,D1 agonist
COc1cccc(CSc2nc3n(n2)C(CC(C)C)C(C(=O)Nc2ccccc2C)=C(C)N3)c1 (configuration not stated),-12,8,0,2,0
CCc1ccc(NC(=O)CNS(=O)(=O)c2c(C)noc2C)cc1,-31*,-2,0,1,3
Cc1cccc(C(=O)N2CCN(c3ccc([N+](=O)[O-])c(N4CCOCC4)c3)CC2)c1,-45*,-16,-2,-11,2
O=C(Cc1ccc(F)cc1)NC1CCSC1=O (configuration not stated),-33*,-1,0,-2,3
COc1ccc(CCCc2nnc(SCC(=O)Nc3ccc(OC)cc3)o2)cc1,-5,-4,-1,0,-1
CC1(c2cccc(Br)c2)NC(=O)N(CC(=O)NCC2CCCO2)C1=O (configuration not stated),0,19,0,1,3
COc1ccc(CC2(C)OC(c3ccc(C)cc3)=NN2C(C)=O)cc1 (configuration not stated),13,8,-1,-5,6
CCOc1ccc(CNCCSc2nnnn2C)cc1OC,-10,0,1,-1,-1
COCCn1c(C)cc(C(=O)CSc2nc3ccccc3c(=O)n2Cc2ccco2)c1C,1,7,0,0,2
CCCN1C(=O)/C(=C/c2c(N3CCNC(=O)C3CC(=O)OC)nc3c(C)cccn3c2=O)SC1=S (configuration not stated),-30*,17,76*,15,265*

# High-throughput results deposited in PubChem by National Center for Advancing Translational Sciences (NCATS).
